PubChem BioAssay (Tox21)
Calls of active or inactive are those of the source. Calls follow the shape of the dose curve; as a rule, active = well fitted curve in the direction sought with a large enough effect in the repeat runs; inconclusive = weak or mixed curves; inactive = flat fitted curve, though single readings scatter.

assay: qHTS assay to test for compound auto fluorescence at 535 nm (green) in HEK293 cells (AID 720680); conditions: green autofluorescence 485/535 nm; series mostly up to 91.3 µM
Excerpt: U.S. Tox21 Program National Center for Advancing Translational Sciences [NCATS] NIH Chemical Genomics Center [NCGC] U.S. Environmental Protection Agency [EPA] National Institutes of Environmental Health Sciences [NIEHS] National Toxicology Program [NTP] U.S. Food and Drug Administration [FDA] Tox21 Assay Overview: Compound auto fluorescence often interferes with screening of the compound library against various biological targets and signaling pathways. Some of these compounds may have fluorophoric properties. Such properties may interfere with the assay outputs resulting in false positives and/or negatives. To decrease such complications and ensure the compound activities are relevant in terms of biological response, the Tox21 10K compound library was screened for auto fluorescence. From the fluorophores used as reporter signals in our screening assays, the auto fluorescence equivalencies of compounds against three fluorophores have been evaluated: Triamterene, Fluorescein and Rose Bengal sodium for blue, green and red fluorescence, respectively. The fluorescence intensities were measured using Excitation/Emission wavelengths at 405/460nm, 485/535nm and 540/590nm for blue, green and red labels, respectively. This assay includes the green fluorescence data.
Tox21 Assay Protocol Summary: 2,000 HEK293 cells in 5 uL of culture medium containing 10% dialyzed FBS per well were dispensed into black wall/clear bottom 1536-well plates using a Multidrop Combi Dispenser (Thermo Scientific). The assay plates were incubated for 4-5 hr at 37C to allow cell attachment to the well bottom, followed by the transfer of 23 nL compound or DMSO vehicle by a pintool work station (Kalypsys, San Diego, CA). After the assay plates were incubated overnight at 37C and 5% CO2, fluorescence intensities in the assay plates were measured by an Envision (PerkinElmer, Shelton, CT) plate reader using three labels for measuring blue, green and red fluorescence at […] 460, 535 and 590nm respectively.
% is scaled to controls: 0 for no effect and ±100 for the full control effect.

Structure (SMILES)	outcome	fluorescence, % of fluorescein
c1ccc2c(c1)ccc1c3ccccc3ccc21	inactive	–
O=C(/N=N/C(=O)OCc1ccccc1)OCc1ccccc1	inactive	–
C[Si](C)(C)C	inactive	–
O=C(O)CCSSCCC(=O)O	inactive	–
CCC(C=O)CC	inactive	–
O=C(Nc1ccc(Cl)c(Cl)c1)C1CC1	inactive	–
CCOc1cc(NC(C)=O)ccc1C(=O)OC	inactive	–
C=C(C)C(=O)OCCN(CC)CC	inactive	–
CCCCC(CC)COCCO (stereo not given)	inactive	–
Brc1ccc(-c2ccccc2)cc1	inactive	–
O=P(O)(O)OP(=O)(O)O	inactive	–
On1nnc2ccccc21	inactive	–
CC(C)CC(C)CC(C)CC(C)COC(=O)c1ccccc1C(=O)OCC(C)CC(C)CC(C)CC(C)C (stereo not given)	inactive	–
CC(=O)c1sc(C)nc1C	inactive	–
OCCC(F)(F)C(F)(F)C(F)(F)C(F)(F)C(F)(F)C(F)(F)C(F)(F)C(F)(F)F	inactive	–
Cc1cc2cc3c(C)cc(=O)oc3c(C)c2o1	–	0.0223% [at 18.6 µM] (inactive)
CC(C(=O)O)c1ccc2c(c1)CC(=O)c1ccccc1S2 (stereo not given)	inactive	–
O=C(NCC(O)CO)c1c(I)c(C(=O)NCC(O)CO)c(I)c(N(CCO)C(=O)CO)c1I (stereo not given)	–	-0.0067% [at 18.6 µM] (inactive)
CC(=O)NCCCCCC(=O)O	inactive	–
CC1(C)S[C@@H]2[C@H](N=CN3CCCCCC3)C(=O)N2[C@H]1C(=O)O	inactive	–

Structure (SMILES)	outcome	fluorescence, % of fluorescein
Nc1cccc(O)c1	inactive	–
COc1ccc(OC)c(Cl)c1	inactive	–
Cc1cccc(C)c1NC(=O)c1ccccc1C(=O)O	inactive	–
CC1(CO)CN(c2ccccc2)NC1=O (stereo not given)	inactive	–
C=C(C)C(=O)OCCOP(=O)(O)OCCOC(=O)C(=C)C	inactive	–
CCCCCCCCOS(=O)(=O)O	inactive	–
O=C(CCN1CCN(CCO)CC1)N1c2ccccc2Sc2ccc(C(F)(F)F)cc21	inactive	–
Nc1ccc2cc(S(=O)(=O)O)cc(O)c2c1	inactive	–
CC(=O)OC(C)OC(=O)C(C)c1ccc(-c2ccccc2)c(F)c1 (stereo not given)	inactive	–
O=C(OCc1ccccc1)C(=O)OCc1ccccc1	inactive	–
O=S(=O)(O)c1cc(O)c2ccc(Nc3ccccc3)cc2c1	inactive	–
CN(C)C(=O)CNC(=O)Cc1ccccc1	inactive	–
CCCN1C[C@H](CSC)C[C@@H]2c3cccc4[nH]cc(c34)C[C@H]21	inactive	–
COc1nccnc1NS(=O)(=O)c1ccc(N)cc1	inactive	–
O=S(O)(O)=S	–	-0.0177% [at 3.72 µM] (inactive)
O=C1O[C@@H]2[C@@H](O)[C@H](O)O[C@@H]2[C@H]1O	inactive	–
CC(C)(C)c1cc(CCC(=O)NN)cc(C(C)(C)C)c1O	inactive	–
CCN(C)C(=O)Oc1cccc([C@H](C)N(C)C)c1	inactive	–
CCO[Si](CCCS)(OCC)OCC	inactive	–
O=C(CCNNC(=O)c1ccncc1)NCc1ccccc1	inactive	–
